Pf growth 96h = P. falciparum growth inhibition at 96 hour, primary screen for plastid delayed-death inhibitors; P. falciparum luciferase reporter growth, 96 h; hit rate 6.9% among 320,000; Potency, µM (highest dose often 28.7 µM), without a hit: at the top dose activity change, negative = inhibition, usual class: inhibitors; AID 504834; further: potency means the concentration at half of the fitted maximal effect
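Cell-based qHTS: luciferase-tagged P. falciparum in erythrocytes (2% hematocrit, 0.05% parasitemia final) incubated with compounds for 96 hours, 37 C, 5% CO2; luciferase detection reagent then added and luminescence measured.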
Sm TGR inh = inhibitors of Schistosoma mansoni thioredoxin glutathione reductase; Q962Y6; purified TGR, DTNB reduction, TNB absorbance 405 nm; Potency, µM (top dose mostly 114 µM), for inactives: at the highest dose activity change, negative = inhibition, actives largely listed as inhibitors; hit rate 3% among 360,000; further: potency means the concentration at half of the fitted maximal effect; nearly all actives have a fitted effect of over 60% in size
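TGR 20 nM + NADPH 100 uM (dispensed conc.), cpd preinc 15 min RT; start with NADPH (500 uM addition) then DTNB (15 mM addition). Kinetic TNB absorbance, 405 nm filter. Four-parameter Hill fit across titration.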
Giardia FBPA inh = Giardia lamblia aldolase inhibition. AID 2451. purified Giardia FBPA. Potency, µM (doses to about 59.6 µM), for inactives: at the highest dose activity, negative = inhibition, usual class: inhibitors. hit rate 0.71% among 290,000; further: potency means the concentration at half of the fitted maximal effect; nearly all actives have a fitted effect of over 55% in size
Target sequence (A8B2U2 whole entry, looked up): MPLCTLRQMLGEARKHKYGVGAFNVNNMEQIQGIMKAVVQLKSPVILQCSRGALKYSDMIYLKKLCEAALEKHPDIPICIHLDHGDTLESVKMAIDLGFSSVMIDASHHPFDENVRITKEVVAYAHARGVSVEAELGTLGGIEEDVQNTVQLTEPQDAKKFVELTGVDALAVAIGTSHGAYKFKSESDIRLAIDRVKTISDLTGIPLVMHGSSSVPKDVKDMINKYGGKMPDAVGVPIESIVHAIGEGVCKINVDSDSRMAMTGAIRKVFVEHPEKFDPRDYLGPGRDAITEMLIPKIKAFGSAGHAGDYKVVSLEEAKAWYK
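40 nM FBPA preincubated 10 min at RT with compound (up to 57.5 uM final), then substrate plus GAPDH/TPI/NAD/arsenate coupling and diaphorase/resazurin added. Fluorescence read after 20 min at RT, 525/598 nm.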
Pf growth 48h = inhibits P. falciparum growth in the first generation, 48 h; Potency, µM (titrated, usually from 28.7 µM), without a hit: at the highest dose activity change, negative = inhibition, most hits filed as inhibitors; hit rate 5.9% among 310,000; AID 504832; P. falciparum luciferase growth in erythrocytes, 48 h; further: potency means the concentration at half of the fitted maximal effect
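Luciferase-expressing P. falciparum in infected erythrocytes (2% hematocrit, 0.1% parasitemia final) in RPMI 1640/0.5% Albumax were exposed to compound for 48 hours at 37 C, 5% CO2; growth read as luminescence.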
HCMV inh = inhibitors of human cytomegalovirus | HFF cells, HCMV-luciferase reporter, 72 h; hits give low values | activity change, negative = inhibition, % at 57.5 µM | hit rate 4.5% among 410,000 | AID 1259415; in the data active means activity change below about -60%; inconclusive means no clear call, values can overlap the other calls; inactive means above about -39%
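Inhibition of viral replication was scored as loss of reporter luminescence in HFFs infected with HCMV-luciferase (MOI 1 PFU/cell) for 72 h; compounds tested at 2 doses, normalized to buffer and Salinomycin controls.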
The depositor's hits bear a star; u = inconclusive; x = no result shown. A selection: hits, their analogues and other compounds. The true share with any hit is near 14%. Unless noted, the call rests on the fitted dose curve; in most records, active means well fitted curve in the direction sought with a large enough effect; inconclusive means small, poorly fitted or top-dose-only effect, or another doubt; inactive means no such curve, though single readings can be large; an effect the other way counts as inactive or inconclusive. On the % scale 0 is the no-effect control and ±100 the full control effect.

SMILES	Pf growth 96h	Sm TGR inh	Giardia FBPA inh	Pf growth 48h	HCMV inh
CCOc1ccc(CNC(=O)CCc2c(C)nn(-c3ccc(N4CCOCC4)nn3)c2C)cc1	x	u	x	x	14
Cc1cc(N2CCN(C)CC2)nc2ccc(NC(=O)CCC(=O)NCCc3ccc(Cl)cc3)cc12	11%	2%	11%	12µM*	-20
S=C1SCN(CC2CC2)CN1CC1CC1	5.2µM*	11%	u	u	-77*
CCOC(=O)c1[nH]c2ccccc2c1NC(=O)c1c(F)cccc1F	x	-8%	x	x	-2
CC(/C=C/c1ccccc1)=N\NC(N)=S	u	8%	-7%	10µM*	-5
COC(=O)c1ccc(COc2cccc(C)c2C)cc1	-2%	6%	1%	0%	9
CN1CCN(Cc2nc3ccccc3c(=O)n2Cc2nc(-c3ccccc3F)cs2)CC1	u	1%	-3%	u	13
O=C(NCC1CCCO1)C1C2C=CC3(CN(Cc4cccs4)C(=O)C13)O2 (centres undefined)	4.7µM*	5%	-2%	7%	-15
O=C(Nc1cc(Cl)ccc1O)c1snnc1-c1ccccc1	12µM*	-13%	1%	u	-100*
Cc1cccc(NC(=S)NN(Cc2ccccc2)c2ccccc2)c1C	4.1µM*	-5%	5%	x	-30
CCN1CCc2nc(NC(=O)c3ccccc3)sc2C1	196%	3%	-20%	157%	23
FC(F)Sc1ccc(-n2cc(-c3ccc(Cl)cc3)[n+]3c2CCC3)cc1	u	1%	5%	0.74µM*	-23
Cc1c(C(=O)NCc2cccc(Cl)c2)sc2nc3n(c(=O)c12)CCC3	x	-5%	x	x	14
COCCn1nnnc1CN1CCC(Cc2ccccc2)CC1	2.6µM*	2%	-9%	-15%	-15
CSc1cc(-c2ccccc2)n(Cc2ccccc2Cl)c(=O)c1C#N	45%	0%	3%	x	-8
OCC1OC(n2ccc3c(NO)ncnc32)C(O)C1O (centres undefined)	x	x	x	x	-98*
O=C1CN(S(=O)(=O)Cc2ccccc2)C[C@@H]2[C@H](c3ccc(Br)cc3)[C@@H](CO)N12	x	x	x	x	7
Cc1ccc(S(=O)(=O)N2CCN(C(=O)CSc3nncs3)CC2)cc1	-5%	8%	11%	16%	0
FC(F)(F)c1ccc(Cl)c(NC(=S)N/N=C/c2ccccc2Cl)c1	1.5µM*	2%	3%	u	79
C=C(C)CN1CCN(S(=O)(=O)c2ccc(C)c(N(C)S(=O)(=O)c3ccc(C)cc3)c2C)CC1	-18%	-5%	2%	10µM*	-73*
COc1ccc(NC(=O)C(CCS(C)(=O)=O)NC(C)=O)cc1 (centres undefined)	14%	-1%	9%	12%	28
CC(C(=O)N1c2ccccc2CCc2ccccc21)n1nnc(-c2ccc(N(C)C)cc2)n1 (centres undefined)	1%	-11%	-2%	7.4µM*	-2
O=C(N=c1ccn(-c2nc3ccccc3nc2NS(=O)(=O)c2ccccc2)cc1)c1cccs1	u	-10%	-4%	20%	-12
O=C(NC1CCCC1)c1cc(-c2ccc(Cl)cc2Cl)on1	-20%	-7%	x	69%	94
O=C(CSc1nnc(-c2ccc(F)cc2)o1)Nc1ccc(S(=O)(=O)N2CCCCCC2)cc1	-13%	-20%	1%	9.3µM*	-84*
SMILES	Pf growth 96h	Sm TGR inh	Giardia FBPA inh	Pf growth 48h	HCMV inh
CSc1nc(N2CCN(Cc3ccc4c(c3)OCO4)CC2)c2ccccc2n1	u	0%	1%	u	x
O=C(Nc1ccc(Oc2cccc(C(F)(F)F)c2)nc1)c1cccs1	u	11%	-19%	1.7µM*	-61*
COc1ccc(N=C2NC(=O)/C(=C/c3ccco3)S2)cc1	9.3µM*	32µM*	-5%	u	-68*
Clc1ccc(-n2ncc3c(N4CCCC4)ncnc32)cc1	235%	-30%	0%	279%	-66*
CN(C)CCCN(C(=O)c1ccc(Br)s1)c1nc2cc3c(cc2s1)OCO3	u	7%	-3%	-10%	-103*
COc1cccc(COc2cc3ccccc3nc2C)c1	69%	10%	-10%	54%	-79*
CCOC(=O)COc1ccc(S(=O)(=O)NCc2ccco2)cc1	14%	50µM*	-1%	8%	-25
O=C(c1cccs1)c1cn(Cc2ccccc2Cl)c2ccccc12	u	1%	2%	x	-4
COc1ccc(-c2nsc(SCC(=O)NCC3CCCO3)n2)cc1 (centres undefined)	u	-4%	-4%	127%	-77*
COC(=O)[C@]12CCCCC=C1N(Cc1ccccc1)C(=O)[C@H](CC(=O)NCc1ccccc1)C2	x	x	x	x	-2
Cc1ccc(-n2nc(C)c3c2OC(N)=C(C#N)C3c2ccco2)cc1 (centres undefined)	47%	40µM*	-17%	-21%	90
COc1ccc(-n2c(-c3ccccc3)c[n+]3c2CCC3)cc1	u	10%	-4%	u	-78*
CCOC(=O)C(CC)Sc1nc2c(c(=O)[nH]c(=O)n2C)n1CCc1ccccc1 (centres undefined)	12µM*	-24%	-6%	10µM*	2
C1CCc2c(nnc3c2-c2nonc2CC3)C1	2.1µM*	5%	6%	9%	37
C1=CC2c3ccccc3NC(c3ccncc3)C2C1 (centres undefined)	13µM*	2.5µM*	u	u	-12
N#Cc1ccc2[nH]cc(C3c4cc(F)ccc4C=C(c4ccsc4)N3c3ccc(C#CCCO)cc3)c2c1 (centres undefined)	x	x	x	x	-1
CCCN(C(=O)c1cc(S(=O)(=O)N(C)c2ccc(OCC)cc2)ccc1C)C1CCS(=O)(=O)C1 (centres undefined)	u	0%	x	u	0
Cc1nc(NC(=O)CN2CCOCC2)sc1C(=O)N(C)C	-10%	1%	u	2%	6
O=C(Nc1cccc(NC(=O)c2ccccc2Cl)c1)c1cccs1	-9%	-2%	3%	16%	-81*
O=C(NCC(=O)N1CCC(Cc2ccccc2)CC1)c1ccc(Cl)cc1	13µM*	-24%	x	0%	7
CC(OC(=O)CC1Sc2ccccc2NC1=O)C(=O)N(C)Cc1ccccc1 (centres undefined)	x	x	x	x	0
CNc1ccccc1C(=O)OC(C)C(=O)Nc1ccc(Cl)cn1 (centres undefined)	u	5%	-2%	5%	-98*
Cc1cc(C)c2c(CC(=O)Nc3ccc(S(=O)(=O)N4CCCCC4)cc3)coc2c1	x	12%	x	x	-28
CCSC1=NC(C)(C)C=C(/C=C/c2ccc(Cl)cc2Cl)N1	u	18µM*	-12%	x	8
O=C(NC1CC1)C1CCN(c2ncccn2)CC1	18%	0%	x	14%	17
Cc1nnc(SC(C)C(=O)Nc2ccc3c(c2)OCCO3)s1 (centres undefined)	10µM*	-10%	-12%	8%	-19
COc1cc2[nH]c(=O)n(CCCC(=O)NCCc3ccccc3)c(=O)c2cc1OC	5.2µM*	u	10%	u	8
O=C(CSc1nn(-c2ccc(Cl)cc2)c(=S)s1)N1CCN(C(=O)c2ccco2)CC1	-14%	-12%	11%	4.7µM*	-7

High-throughput results deposited in PubChem BioAssay by National Center for Advancing Translational Sciences (NCATS).
